Experimental findings from ChEMBL document CHEMBL3988442, “University of Dundee, Small-Polar-MMV Screening Library” (2021) are described below.

About 13,000 (27%) of roughly 48,000 compounds showed an effect of 50% or more. Some of the results follow.

The test has as its system Wolbachia pipientis. The experiment in a line: Anti-Wolbachia Cell-Based Screen. The format is functional. Also on record: scale not given: in the data most compounds retested in dose-response had high values. The conditions noted are these: 5 µM.
In the case of `CCOc1ccccc1C(CC(=O)Nc1nc(C)cs1)NC(C)=O` (stereo unspecified), the “Percent Effect” value is listed as 0.8837%.

As for `Cc1cc(C)n2nc(CC(=O)N3CC[C@H]4NCCC[C@]4(CO)C3)nc2n1`, the “Percent Effect” value is 5.114%.

As for `COCCOc1ccc(C(=O)N[C@@H]2CNCCC[C@H]2O)cc1`, the “Percent Effect” value amounted to -1.711%.

Regarding `CC(NC(=O)NCCN1CCCCCC1=O)c1nncn1C` (stereo unspecified), the “Percent Effect” value was -0.9457%.

For `N#Cc1c(SCCN2CCCCCC2)sc2c(O)cc(O)nc12`, the “Percent Effect” value is 100.4%.

As for `O=C(N1CCCC1)C12CC(CN1Cc1nccs1)C2`, the “Percent Effect” value is given as -16.8%.

With `Cc1cnn(CC2CCCCN2C(=O)c2ccc(N(C)C)nc2)c1` (stereo unspecified), the “Percent Effect” value turned out to be 89.91%.

On to `CNC(=O)NC(=O)CN1CCC(c2cccc(F)c2)C1` (stereo unspecified), for which the “Percent Effect” value is given as -6.233%.

Turning to `O=C(NCc1ccc(F)cc1)NCC(O)(c1cccs1)C1CC1` (stereo unspecified), the “Percent Effect” value is given as 0.4051%.

Regarding `O=C(NC1CCCN(c2ccc(OC(F)F)cc2)C1)c1cc[nH]n1` (stereo unspecified), the “Percent Effect” value is given as 14.46%.

`Cc1cccc(OCCCNC(=O)Cn2ccc(C)cc2=O)c1`: the “Percent Effect” value was 90.13%.

Take `OCc1csc(N2CCCN(Cc3ccc(F)cc3)CC2)n1`: the “Percent Effect” value is listed as 11.91%.

As to `COc1cccc(C2CCCN2C(=O)c2ccc(=O)n(C)c2)c1` (stereo unspecified), the “Percent Effect” value worked out at 0.747%.

`CC(C)(C)SCC(=O)Nc1cc(-n2nnnc2C2CC2)ccc1F`: the “Percent Effect” value is -2.902%.

For the compound `CC1CCN(Cc2ccc(CNC(=O)c3ccn(C)c(=O)c3)cc2)CC1`, the “Percent Effect” value was 110.1%.

On to `CCC(CO)N(Cc1ccccn1)C(=O)c1ccc(CSC)o1` (stereo unspecified), for which the “Percent Effect” value is reported as 18.24%.

With `O=C(CCSc1ccccc1F)NS(=O)(=O)c1ccc2c(c1)OCCO2`, the “Percent Effect” value was -3.97%.

On to `O=C(NC1CCCCC1)C1CCCN(C(=O)Nc2ccccn2)C1` (stereo unspecified), for which the “Percent Effect” value is on record as 6.063%.

With `Cc1csc(C(Cc2ccsc2)NC(=O)Cn2cccnc2=O)n1` (stereo unspecified), the “Percent Effect” value was found to be 109.1%.

`Oc1cc(CC2COCCN(CC3(O)CCOCC3)C2)ncn1` (stereo unspecified): the “Percent Effect” value was determined as 130%.

For the compound `CN(C)C(=O)c1noc2c1CN(C(=O)CCC1CCCCN1C)CC2` (stereo unspecified), the “Percent Effect” value is recorded as 11.84%.

For `O=C(CN1CCCC1c1nc2cc(F)ccc2[nH]1)NCc1ccccn1` (stereo unspecified), the “Percent Effect” value was determined as -7.361%.

With `O=C(O)C(F)(F)F.O=C(O)C(F)(F)F.c1cncc(C2COC3(CCN(Cc4ccsc4)CC3)C2)c1` (stereo unspecified), the “Percent Effect” value worked out at 104.8%.

For the compound `CC(C)(C)OC(=O)N1CC(CC(=O)NCc2ccnc(C3CC3)c2)C1`, the “Percent Effect” value was -29.57%.

`Cc1ccc(CN2CCC(O)(Cn3ccc4ncccc43)CC2)o1.Cl`: the “Percent Effect” value stood at 100%.

For the compound `Cc1nc(C)n(CCCNc2ncnc3onc(C)c23)n1`, the “Percent Effect” value is on record as 1.931%.

`O=C(c1cc(F)cc(Cl)c1)N1CCN(CCO)[C@@H]2CS(=O)(=O)C[C@@H]21`: the “Percent Effect” value turned out to be -9.741%.

As for `CC(O)CNc1nc(-c2cccnc2)nc2c1CCC2` (stereo unspecified), the “Percent Effect” value was -9.754%.

`COCC1c2c(cnn2C)CCN1C(=O)c1cscn1.O=C(O)C(F)(F)F` (stereo unspecified): the “Percent Effect” value is 127.3%.

In the case of `CC1(C)CN=C(N2CCN(CC3CCCO3)CC2)S1` (stereo unspecified), the “Percent Effect” value was 67.12%.

As for `O=C(CN1CCc2ccccc2C1)NCc1ccco1`, the “Percent Effect” value is recorded as -0.1453%.

For `CCOc1cccc(CNc2ccccc2C(=O)OC)c1O`, the “Percent Effect” value is 0.1063%.

Take `O=C(NC1CCC(N2C(=O)CCC2=O)CC1)c1c[nH]c2ccccc12` (stereo unspecified): the “Percent Effect” value was -1.536%.

Regarding `CCn1cc(C(=O)N2CCCC(c3noc(C)n3)C2)cn1` (stereo unspecified), the “Percent Effect” value is given as 122%.

For `O=C(O)C(F)(F)F.O=C(O)C(F)(F)F.c1ccc(CN2CCc3ncnc(C4CCOC4)c3CC2)nc1` (stereo unspecified), the “Percent Effect” value worked out at 3.596%.

`CCC(=O)N1CCN(S(=O)(=O)c2cccc(F)c2)[C@H]2CS(=O)(=O)C[C@H]21`: the “Percent Effect” value was determined as 7.69%.

Regarding `COc1ccc(Oc2nccc3occc23)cc1CN1CCCC1`, the “Percent Effect” value is given as 7.902%.

As to `CCn1ncc(CN2CCc3nc(-c4cccnc4)nc(O)c3C2)c1C`, the “Percent Effect” value worked out at 89.32%.

For `CCc1nc(CN(C(C)=O)C2CCN(CCc3cccs3)C2)no1` (stereo unspecified), the “Percent Effect” value was 109.6%.

On to `CS(=O)(=O)N1CC2(CCN(Cc3ccccn3)C2)Cc2ccccc21` (stereo unspecified), for which the “Percent Effect” value came out at 111%.

With `O=C(CN1CCCC1c1nc(Cc2ccc(F)cc2)no1)NC1CC1` (stereo unspecified), the “Percent Effect” value is 6.491%.

For `CC(C)NC1CCc2c(ccc(=O)n2CCN2CCOCC2)C1.O=C(O)C(F)(F)F.O=C(O)C(F)(F)F` (stereo unspecified), the “Percent Effect” value is 1.575%.

As for `CC(C)S(=O)(=O)N1CCCC(c2cccc(C(=O)O)c2)C1` (stereo unspecified), the “Percent Effect” value worked out at 13.9%.

As for `COc1cc(C)nc(N2CCN(C(=O)CCc3nccs3)CC2)n1`, the “Percent Effect” value is recorded as -2.127%.

Take `c1ccc(C2=NOC3(CCN(Cc4c[nH]c5ccccc45)CC3)C2)cc1`: the “Percent Effect” value came out at 122.3%.

As to `CCc1ccsc1C(=O)N1CCN(C(=O)c2ccc(C)o2)CC1`, the “Percent Effect” value was -4.902%.

As to `Cc1c(C2N3C[C@]4(C(C)C)CN2C[C@](C(C)C)(C3)C4=O)[nH]c(=O)[nH]c1=O` (stereo partly specified), the “Percent Effect” value was determined as 123.1%.

In the case of `CC(C)NC(=O)NCc1nnc2n1C(C(=O)N(C)C)CC2` (stereo unspecified), the “Percent Effect” value is reported as 107%.

Turning to `CO[C@H]1CCN(c2nnc(C)s2)C[C@@H]1Cc1cccc(C)c1.O=C(O)C(F)(F)F`, the “Percent Effect” value is 71.03%.

For the compound `CCCc1cc(N2CCC(NCC3(O)CCCCC3)CC2)nc(C)n1`, the “Percent Effect” value is recorded as -11.13%.

Take `Cc1csc(CCNc2ccc(C#N)cc2F)n1`: the “Percent Effect” value was -5.881%.

Take `CS(=O)(=O)CCSC1CCN(c2ccccc2F)C1=O` (stereo unspecified): the “Percent Effect” value is -0.4258%.

As to `CC(C)(O)CCc1cccc(C(=O)N[C@@H](CO)C(N)=O)c1`, the “Percent Effect” value is recorded as 1.69%.

Consider `Cc1ccc(C(=O)N(C)Cc2nccn2CC(F)(F)F)cn1`, for which the “Percent Effect” value was 108.9%.

As for `COCCN(Cc1ccc(F)cc1Cl)C(=O)c1c(C)noc1C`, the “Percent Effect” value was -7.474%.

As to `Cc1nc(C2CCN(C(=O)c3cccnc3)CC2)c2sccn12`, the “Percent Effect” value is -3.155%.

As to `Cc1cc(NC(=O)CN(CC(C)O)c2ccccc2)on1` (stereo unspecified), the “Percent Effect” value is -1.303%.

As for `Cc1ccc(Cl)c(CN2CCC3(CC2)C(C(=O)O)CC(=O)N3C)c1F` (stereo unspecified), the “Percent Effect” value is on record as 1.712%.

As to `O=C1NCCN(C(=O)c2cn3ccsc3n2)C1c1cccc(F)c1` (stereo unspecified), the “Percent Effect” value amounted to -4.51%.

Regarding `c1cnc(N2C[C@H]3CCN(c4cccnc4)C[C@H]3C2)nc1`, the “Percent Effect” value came to -4.407%.

For the compound `Cn1ncc2c(N3CC(N4CCCCC4)C3)nc(C3CCCC3)nc21`, the “Percent Effect” value is reported as 6.638%.

Consider `CCN1CCC(N2C[C@@H](C(=O)O)[C@H](c3cccc(OC)c3)C2)CC1`, for which the “Percent Effect” value came to 12.25%.

As for `CC(=O)N1CCc2c(nc(N(C)C)nc2NCCc2cccs2)C1`, the “Percent Effect” value is on record as 30.52%.

For the compound `CNc1ncc(C(=O)N2CCCC(Cc3ccccc3OC)C2)s1` (stereo unspecified), the “Percent Effect” value is on record as -5.807%.

Regarding `CN(CCCc1cc(-c2ccccc2)n[nH]1)C(=O)CCCn1cncn1`, the “Percent Effect” value is recorded as 1.593%.

Turning to `CCC[C@@H]1CN(S(=O)(=O)c2ccc3[nH]c(=O)[nH]c3c2)C[C@H]1NC(C)=O`, the “Percent Effect” value is -12.43%.

`COc1ccc(OC)c(NC(=O)c2nc3ccccc3n(C)c2=O)c1`: the “Percent Effect” value is listed as 10.54%.

Consider `Cl.NCCc1cn(Cc2ccccn2)c2ccccc12`, for which the “Percent Effect” value was determined as 119.5%.

For the compound `Cc1ccc(CN2CCCn3nnc(COCCN(C)C)c3C2)s1.O=C(O)C(F)(F)F.O=C(O)C(F)(F)F`, the “Percent Effect” value is given as -14.16%.

As to `CC(=O)N1CC[C@H]2CC(=O)N(Cc3ccc4c(c3)OCO4)CC[C@H]2C1`, the “Percent Effect” value is on record as 1.484%.

As to `CC(NCCCn1cccn1)c1ccc(N2CCCS2(=O)=O)cc1` (stereo unspecified), the “Percent Effect” value came to -2.983%.

Consider `CCn1ccnc1CN1CCN(Cc2ccc(C#N)cc2)CC1`, for which the “Percent Effect” value was -17.04%.

As to `CC(C(=O)N1CCCC1)N1CCC(c2nccn2CC2CCC2)CC1` (stereo unspecified), the “Percent Effect” value is -1.675%.

In the case of `Cc1cnc2c(S(=O)(=O)NC(=O)C(C)OCC3CC3)cccc2c1` (stereo unspecified), the “Percent Effect” value was -0.9774%.

Regarding `Cc1nc(CNC(=O)NCC(F)(F)F)oc1C`, the “Percent Effect” value is recorded as 5.267%.

For `N#CC1COCCN1C(=O)c1ccc2[nH]cnc2c1` (stereo unspecified), the “Percent Effect” value worked out at 108.9%.

`COc1ccc(CN(CC2CCCO2)C(=O)CN2CCCCC2=O)cc1` (stereo unspecified): the “Percent Effect” value is 3.552%.

For the compound `Cc1oncc1C(=O)N1CCc2ncnc(-c3cnn(C)c3)c2CC1.O=C(O)C(F)(F)F`, the “Percent Effect” value is 102.6%.

With `O=C(C1CCCN(C2CCOCC2)C1)N1Cc2ccccc2C1` (stereo unspecified), the “Percent Effect” value was 98.98%.

Regarding `CC(CCNC(=O)NCCc1ccncc1)c1ccccc1` (stereo unspecified), the “Percent Effect” value was found to be 4.177%.

Turning to `CC(=O)N(C/C=C/c1ccccc1)CCO`, the “Percent Effect” value is on record as -9.29%.

As for `CC(=O)N(CCC(=O)NC1(C#N)CCC1)Cc1ccccc1`, the “Percent Effect” value is -20.67%.

As to `COc1ccc(Nc2nc3c(C)nn(C)c3c(=O)n2C)c(OC)c1`, the “Percent Effect” value was -1.628%.

Consider `COc1ncccc1CN1C[C@@H]2C[C@@H](C(=O)NCC3CC3)N(C)[C@@H]2C1`, for which the “Percent Effect” value is on record as 96.26%.

With `Cc1nc(C)n(CC2CCCN2c2ccnc(-c3ccccc3)n2)n1` (stereo unspecified), the “Percent Effect” value is listed as 6.693%.

`CCC1c2ccsc2CCN1C(=O)NCCNc1ncccn1` (stereo unspecified): the “Percent Effect” value is 9.072%.

In the case of `Cc1nc(C)n(CC2CCCN(c3ncnc4sccc34)C2)n1` (stereo unspecified), the “Percent Effect” value is listed as 4.886%.

As for `Cc1cc(C)n(C2CCN(Cc3nc4ccccc4n3C)CC2)n1`, the “Percent Effect” value was 188.5%.

For the compound `CC(SCC(=O)NC(N)=O)c1ccc(Cl)cc1` (stereo unspecified), the “Percent Effect” value is listed as 8.768%.

Regarding `CCOCC1CN(S(=O)(=O)CC)Cc2nn(C)cc21` (stereo unspecified), the “Percent Effect” value is on record as -1.442%.

As to `N#Cc1cccc(N2CCC(CO)(CCOc3ccccc3)CC2)n1`, the “Percent Effect” value was -8.445%.
